Not all results are given here.
aSyn 5UTR act – Activators via SNCA 5'UTR binding, MLPCN; alpha-synuclein 5'UTR reporter, activators screen; activity score, % (tested at 7.5 µM), hits read low; 7.1% of 300,000 active; AID 1814; in the data active means activity score below about -60%
Large screens that a line does not name were inactive.

Cc1cc2ncn(/N=C/c3ccc([N+](=O)[O-])o3)c2cc1C	aSyn 5UTR act -121.7
CO/C([O-])=N/c1c[n+](-c2ccc(C)cc2)no1	aSyn 5UTR act -62
Cc1[nH]nc(Nc2ccccc2)c1[N+](=O)[O-]	aSyn 5UTR act -72.4
Cc1ccc(/C=N/NC(=O)c2cccs2)cc1[N+](=O)[O-]	aSyn 5UTR act -107
O=C(Nc1cccc(C(=O)O)c1)Nc1ccc2c(c1)OCO2	none
CCCOc1ccc(-c2nc(OC)c3ccccc3n2)cc1	aSyn 5UTR act -85
Cc1ccc(C(=O)NC(=C(Cl)Cl)S(=O)(=O)c2ccc(C)cc2)cc1	aSyn 5UTR act -72
Nc1nc(N)nc(-c2ccc(Cl)cc2)n1	aSyn 5UTR act -112
COc1ccnc(Oc2ccc(C)cc2)c1C#N	aSyn 5UTR act -81
Fc1cccc(NC(=S)NCCc2ccccc2)c1	aSyn 5UTR act -71
CCOc1cc(C2NN=C(c3ccccc3)S2)ccc1OCc1ccccc1Cl (centres undefined)	aSyn 5UTR act -132.2
OC1CCCCC1Sc1nc2ccccc2s1 (centres undefined)	aSyn 5UTR act -88
CCOC(=O)c1oc2ccc(CNCCO)c(Cl)c2c1C	aSyn 5UTR act -63
COCC1CCN(C(=O)c2cc(COc3ccc(OC)c4ccccc34)on2)C1 (centres undefined)	aSyn 5UTR act -183.7
Cc1nc2cc(-c3cccs3)[nH]n2c(=O)c1C	aSyn 5UTR act -108
Cc1[nH]nc2nc(SCC(=O)NC3CCCCC3)n(-c3ccc(Br)cc3)c(=N)c12	none
O=C(NCCc1ccccc1)C1=COCCO1	aSyn 5UTR act -129.0
O=C(N/N=C/c1cccs1)c1c[nH]c2ccccc12	aSyn 5UTR act -158
CC(=O)Oc1ccc(-c2cc3ccccc3oc2=O)cc1	aSyn 5UTR act -135
CCOC(=O)COc1cccc2c(=O)n(CC(=O)NCCc3ccccc3)ccc12	aSyn 5UTR act -73
O=C(Nc1ccc(C2CC2(Cl)Cl)cc1)c1ccccc1Br (centres undefined)	aSyn 5UTR act -72.8
CC(=O)Nc1cccc(NC(=S)Nc2cccc3ccccc23)c1	aSyn 5UTR act -116.1
O=C(Nc1nc2ccccc2[nH]1)c1ccc(Br)o1	aSyn 5UTR act -132
CC(C)OC(=O)c1cc2ccccc2[nH]1	aSyn 5UTR act -84.5
O=C(Nc1ccccc1)c1ccccc1O	aSyn 5UTR act -151
CC(=NC1CCCC1)c1c(C)[nH]n(-c2nc3ccccc3s2)c1=O	none
CCc1c(C)sc(NC(=O)c2cccs2)c1C#N	aSyn 5UTR act -157.5
C/C=C/COC(=O)c1[nH]c2c(c1C)C(=O)CC(c1ccco1)C2 (centres undefined)	none
Cc1ccc(CNc2nc(Cl)c(C#N)s2)cc1	aSyn 5UTR act -146
CC(=O)c1ccc(NC(=O)Nc2cccc(Cl)c2)cc1	aSyn 5UTR act -82.3
CN(C)c1ccc(/C=N\Nc2ccccn2)cc1	aSyn 5UTR act -232
CCOc1cc(CNCCCN2CCOCC2)cc(Br)c1OCc1ccccc1Cl	none
N/C(=N\OC(=O)COc1ccccc1Cl)c1ccc(Cl)cc1	aSyn 5UTR act -90
COc1ccccc1NC(=O)Nc1ccc(C(=O)N2CCCCC2)cc1	aSyn 5UTR act -98.6
N/C(=N\OC(=O)c1ccc(Cl)cc1Cl)c1ccncc1	aSyn 5UTR act -112
CNc1nc(-c2ccc3c(c2)CCN3C(=O)c2ccccc2F)cs1	aSyn 5UTR act -90
ClC1(Cl)CC1CSc1nnc(-c2ccncc2)o1 (centres undefined)	aSyn 5UTR act -66.0
COc1cnc(-c2ccccn2)nc1NC(C)C	none
COc1ccccc1OCCNC(=O)c1ccc2c(c1)OCCO2	aSyn 5UTR act -68.5
N#C/C(=N\Nc1ccc(Cl)cc1)C(=N)N1CCCCC1	aSyn 5UTR act -101.4
O=C(Nc1ccc2c(c1)OCCO2)C1CC1c1ccccc1 (centres undefined)	aSyn 5UTR act -123
COC(=O)c1ccc(NC(=O)c2cccc(C)c2)cc1	aSyn 5UTR act -64.8
CCc1ccc(NC(=O)N2CCCCCC2)cc1	aSyn 5UTR act -124
CCN1C/C(=C/c2ccc(OC)c(O)c2)C(=O)/C(=C/c2ccc(OC)c(O)c2)C1	none
Cc1cc(C)nc(NC(=O)/C=C/c2ccc3c(c2)OCO3)c1	aSyn 5UTR act -206.9
COc1ccc2cc(OCC(=O)NNC(=O)Nc3ccc(C(C)=O)cc3)ccc2c1	aSyn 5UTR act -88
C/C(=N\NC(=O)c1ccc(O)cc1)c1cc2ccccc2o1	aSyn 5UTR act -98
CCOC(=O)c1sc(NC(=O)c2ccc(Br)o2)cc1C	aSyn 5UTR act -236
O=C(CC(Nc1ccccc1)C(=O)O)c1ccccc1 (centres undefined)	aSyn 5UTR act -123.6
Cn1c2ccccc2c(=O)c2cc(C#CC3(O)CCCCC3)ccc21	none
N/C(=N\OC(=O)C1CCCCC1)c1cccc(Br)c1	aSyn 5UTR act -170.4
CCCCOc1ncnc2c1[nH]c1ccc(OC)cc12	aSyn 5UTR act -214
Nc1nonc1-n1nnc(C(=O)N/N=C/C=C/c2ccccc2)c1CSC1=NCCS1	aSyn 5UTR act -79.8
COc1ccc(-c2ccc(SCC(=O)Nc3cccc(C(C)=O)c3)nn2)cc1OC	aSyn 5UTR act -82.3
Clc1ccc2oc(-c3ccccc3)nc2c1	aSyn 5UTR act -151
CCc1ccc(Oc2coc3cc(OCC(=O)Nc4cc(C)ccc4C)ccc3c2=O)cc1	none
COc1cc2ccccc2cc1C(=O)Nc1ccc(C)cc1	aSyn 5UTR act -186
C(=C\c1ccccc1)/C=N/Nc1nc2ccccc2[nH]1	aSyn 5UTR act -275
CCOc1ccc(N=c2scc(-c3ccccc3)n2CCO)cc1	aSyn 5UTR act -103.5
C#CCn1c(C)cc(C)c(S(=O)(=O)c2ccccc2)c1=O	aSyn 5UTR act -72.6
CC(=O)c1cccc(NC(=O)NCc2ccccn2)c1	aSyn 5UTR act -166.9
Cc1ccc(Nc2nc(CSc3nnc(-c4ccccc4C)n3C)cs2)cc1	aSyn 5UTR act -93
CN(C)c1ccc(P(=O)(Nc2ccc([N+](=O)[O-])cc2)N2CCOCC2)c(NC(=O)c2cccs2)c1 (centres undefined)	aSyn 5UTR act -66.2
C/C(=N/NC(=O)c1ccc2c(c1)OCO2)c1ccc(Br)s1	aSyn 5UTR act -88.6
Cc1ccc(/C(N)=N/OC(=O)c2cccs2)cc1	aSyn 5UTR act -124
O=C(N/N=C/c1ccccc1Cl)c1cccc(F)c1	aSyn 5UTR act -138.1
COc1cc(CNc2ccc(C)c(C)c2)cc(OC)c1OC	aSyn 5UTR act -166
CC1CCc2c(nc3ncnn3c2NCCc2ccccc2F)C1 (centres undefined)	aSyn 5UTR act -69
CSc1ccccc1-c1nc(-c2ccncc2)no1	aSyn 5UTR act -194.6
Cc1cccc(-n2ncc3c(Nc4ccc(F)cc4)ncnc32)c1	aSyn 5UTR act -108
O=C(Oc1ccccc1N1C(=O)C2CCCCC2C1=O)c1ccccc1F (centres undefined)	aSyn 5UTR act -64
CCCCOc1ccc(N=Nc2ccc(N)nc2N)cn1	aSyn 5UTR act -300.0
COc1ccc(C2CC(c3ccccc3OC(=O)/C=C/c3ccccc3)=NN2C(C)=O)cc1 (centres undefined)	aSyn 5UTR act -69
N/C(=N\OC(=O)CC1CCCCC1)c1cccc(Br)c1	aSyn 5UTR act -84.4
COc1cccc(NC(=O)c2ccc(C(=O)c3ccccc3)o2)c1	aSyn 5UTR act -147.3
COc1ccc(-c2csc(=NCCO)n2-c2ccccc2)cc1	aSyn 5UTR act -99
Cc1ccc2nc(-c3ccc(NC(=O)COCC(=O)O)cc3)sc2c1	aSyn 5UTR act -96
C(=C\c1cc(/C=C/c2ccccc2)ncn1)/c1ccccc1	aSyn 5UTR act -144.9
CCCCC(=O)Nc1ccc2c(c1)oc1ccccc12	aSyn 5UTR act -250.8
C/C(=N\OC(=O)NC(C)C)c1sc(-c2ccc(Cl)cc2)nc1C	aSyn 5UTR act -154
C/C(=N\Nc1cc(C)nc(-c2ccccc2O)n1)c1ccccc1	aSyn 5UTR act -65
CCOC(=O)Nc1ccc(C(=O)/C=C/c2ccccc2)cc1	aSyn 5UTR act -68.7
Cc1cccc(-n2ncc3c(N(C)Cc4ccccc4)ncnc32)c1	aSyn 5UTR act -169
